In the supplement of paper PMC10849652:
The full data set covers some 7,900 targets. This sample favours those with a hit. About 0.6% of all pairs of compound and target were hits. Unmarked numbers belong to inactive results.

Key:
Experiment in all cases: log2 fold change, soluble protein after heating vs DMSO (PISA); higher = thermal stabilisation; K562 cells, 10 uM, 30 min; active = over 0.2 and 3.5 SD of the protein, either way, in both replicates (recomputed)
[1] = compound: C1=CC=C(C=C1)[C@H](COC2=CC3=C(C=C2)NC(=O)N3)NC(=O)C4=CC=CN(C4=O)CC5=CC(=C(C=C5)F)F
Method in brief: (§1)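 K562 cells at 2×10^6 cells/mL were treated for 30 min with 10 μM compound, and aliquots were heated for 3 min over 48°C-58°C before pooling. Extraction used PBS with 0.5% NP-40 at 4°C, and soluble protein was the supernatant after 21,000xg for 90 min, measured by TMTpro 16plex LC-MS/MS with channel sums equalised. Thermal stability values, relative to control samples and from duplicates, are log2 fold changes.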

[2] = compound: CC1=C(SC2=C1C(=N[C@H](C3=NN=C(N32)C)CC(=O)N)C4=CC=C(C=C4)Cl)C
Method in brief: as §1

[3] = compound: CC1=C2C(=CC=C1)N=C(N(C2=O)C3=CC=CC=C3C)CN4C=NC5=C(N=CN=C54)N
Method in brief: as §1

[4] = compound: Cc1sc2c(c1C)C(c1ccc(Cl)cc1)=N[C@@H](CC(=O)OC(C)(C)C)c1nnc(C)n1-2
Method in brief: as §1

[5] = compound: c1ccc([C@@H]2C[C@H]2NC2CCNCC2)cc1
Method in brief: as §1

UniProt Q8NC56, sequence (Q8NC56 whole entry, looked up): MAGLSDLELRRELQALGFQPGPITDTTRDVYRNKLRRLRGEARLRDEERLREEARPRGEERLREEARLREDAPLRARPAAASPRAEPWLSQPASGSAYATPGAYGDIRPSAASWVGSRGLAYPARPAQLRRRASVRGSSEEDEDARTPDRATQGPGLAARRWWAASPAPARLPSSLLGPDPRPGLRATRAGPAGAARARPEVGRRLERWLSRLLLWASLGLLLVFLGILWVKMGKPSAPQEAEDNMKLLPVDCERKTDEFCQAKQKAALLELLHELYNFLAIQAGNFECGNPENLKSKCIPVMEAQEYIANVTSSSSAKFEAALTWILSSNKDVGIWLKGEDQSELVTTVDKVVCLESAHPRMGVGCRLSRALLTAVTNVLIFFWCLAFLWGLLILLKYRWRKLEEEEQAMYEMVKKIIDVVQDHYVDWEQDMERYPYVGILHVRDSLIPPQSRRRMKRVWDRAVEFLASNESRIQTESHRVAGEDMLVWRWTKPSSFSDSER
UniProt P45983, sequence (P45983 whole entry, looked up): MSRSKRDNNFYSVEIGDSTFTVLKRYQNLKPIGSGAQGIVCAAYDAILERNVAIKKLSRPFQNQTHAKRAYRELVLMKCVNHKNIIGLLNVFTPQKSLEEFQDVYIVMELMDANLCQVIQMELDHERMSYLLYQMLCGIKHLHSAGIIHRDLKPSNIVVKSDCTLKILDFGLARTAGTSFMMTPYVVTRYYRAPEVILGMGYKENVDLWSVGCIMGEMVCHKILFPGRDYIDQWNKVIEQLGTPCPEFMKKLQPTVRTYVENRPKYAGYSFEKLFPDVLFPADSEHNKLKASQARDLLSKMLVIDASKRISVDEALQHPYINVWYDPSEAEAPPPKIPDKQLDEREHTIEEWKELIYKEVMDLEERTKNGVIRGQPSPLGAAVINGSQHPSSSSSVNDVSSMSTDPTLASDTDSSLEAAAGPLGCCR
UniProt Q7Z4S6, sequence (Q7Z4S6 whole entry, looked up): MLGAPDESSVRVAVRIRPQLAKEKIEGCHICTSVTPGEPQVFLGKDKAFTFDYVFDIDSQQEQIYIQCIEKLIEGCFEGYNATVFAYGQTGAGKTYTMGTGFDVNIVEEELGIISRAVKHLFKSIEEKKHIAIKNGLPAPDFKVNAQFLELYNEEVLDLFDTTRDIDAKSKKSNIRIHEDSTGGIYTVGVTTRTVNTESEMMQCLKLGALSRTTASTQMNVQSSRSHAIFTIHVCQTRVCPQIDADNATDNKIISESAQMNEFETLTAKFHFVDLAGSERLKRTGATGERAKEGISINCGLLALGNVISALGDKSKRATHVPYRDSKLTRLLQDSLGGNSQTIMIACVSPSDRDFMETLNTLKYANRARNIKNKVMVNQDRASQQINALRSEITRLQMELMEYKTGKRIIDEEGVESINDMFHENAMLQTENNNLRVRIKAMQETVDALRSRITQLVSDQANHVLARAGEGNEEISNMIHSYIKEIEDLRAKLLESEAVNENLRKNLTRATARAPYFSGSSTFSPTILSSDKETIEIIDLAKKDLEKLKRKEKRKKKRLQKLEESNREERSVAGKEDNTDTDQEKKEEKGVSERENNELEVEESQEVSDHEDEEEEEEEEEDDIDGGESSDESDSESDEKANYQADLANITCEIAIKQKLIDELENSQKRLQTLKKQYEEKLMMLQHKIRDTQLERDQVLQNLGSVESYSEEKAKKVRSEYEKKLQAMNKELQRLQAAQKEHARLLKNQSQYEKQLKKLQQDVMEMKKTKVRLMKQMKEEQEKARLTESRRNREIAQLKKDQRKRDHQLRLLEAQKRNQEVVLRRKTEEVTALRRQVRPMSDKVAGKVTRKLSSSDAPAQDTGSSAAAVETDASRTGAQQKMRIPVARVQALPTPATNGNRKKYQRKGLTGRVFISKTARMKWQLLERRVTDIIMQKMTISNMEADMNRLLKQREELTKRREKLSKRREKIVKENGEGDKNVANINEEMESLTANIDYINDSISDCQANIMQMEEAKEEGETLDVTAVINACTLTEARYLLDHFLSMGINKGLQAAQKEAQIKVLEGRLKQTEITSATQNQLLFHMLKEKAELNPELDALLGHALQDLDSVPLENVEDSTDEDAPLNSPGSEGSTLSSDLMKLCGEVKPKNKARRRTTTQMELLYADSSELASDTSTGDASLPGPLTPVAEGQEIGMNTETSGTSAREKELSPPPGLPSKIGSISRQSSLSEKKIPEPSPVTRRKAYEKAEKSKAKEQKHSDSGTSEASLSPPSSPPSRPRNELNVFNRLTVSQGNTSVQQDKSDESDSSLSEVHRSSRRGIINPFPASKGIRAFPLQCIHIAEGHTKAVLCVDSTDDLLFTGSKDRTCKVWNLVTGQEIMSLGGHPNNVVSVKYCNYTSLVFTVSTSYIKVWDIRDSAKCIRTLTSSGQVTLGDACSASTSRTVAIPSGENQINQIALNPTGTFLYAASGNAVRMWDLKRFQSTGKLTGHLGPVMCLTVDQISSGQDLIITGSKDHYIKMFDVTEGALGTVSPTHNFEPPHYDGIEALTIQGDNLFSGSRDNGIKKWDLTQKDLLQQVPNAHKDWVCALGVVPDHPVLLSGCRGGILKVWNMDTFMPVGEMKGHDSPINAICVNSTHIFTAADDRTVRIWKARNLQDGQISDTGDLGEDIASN
UniProt P32019, sequence (P32019 whole entry, looked up): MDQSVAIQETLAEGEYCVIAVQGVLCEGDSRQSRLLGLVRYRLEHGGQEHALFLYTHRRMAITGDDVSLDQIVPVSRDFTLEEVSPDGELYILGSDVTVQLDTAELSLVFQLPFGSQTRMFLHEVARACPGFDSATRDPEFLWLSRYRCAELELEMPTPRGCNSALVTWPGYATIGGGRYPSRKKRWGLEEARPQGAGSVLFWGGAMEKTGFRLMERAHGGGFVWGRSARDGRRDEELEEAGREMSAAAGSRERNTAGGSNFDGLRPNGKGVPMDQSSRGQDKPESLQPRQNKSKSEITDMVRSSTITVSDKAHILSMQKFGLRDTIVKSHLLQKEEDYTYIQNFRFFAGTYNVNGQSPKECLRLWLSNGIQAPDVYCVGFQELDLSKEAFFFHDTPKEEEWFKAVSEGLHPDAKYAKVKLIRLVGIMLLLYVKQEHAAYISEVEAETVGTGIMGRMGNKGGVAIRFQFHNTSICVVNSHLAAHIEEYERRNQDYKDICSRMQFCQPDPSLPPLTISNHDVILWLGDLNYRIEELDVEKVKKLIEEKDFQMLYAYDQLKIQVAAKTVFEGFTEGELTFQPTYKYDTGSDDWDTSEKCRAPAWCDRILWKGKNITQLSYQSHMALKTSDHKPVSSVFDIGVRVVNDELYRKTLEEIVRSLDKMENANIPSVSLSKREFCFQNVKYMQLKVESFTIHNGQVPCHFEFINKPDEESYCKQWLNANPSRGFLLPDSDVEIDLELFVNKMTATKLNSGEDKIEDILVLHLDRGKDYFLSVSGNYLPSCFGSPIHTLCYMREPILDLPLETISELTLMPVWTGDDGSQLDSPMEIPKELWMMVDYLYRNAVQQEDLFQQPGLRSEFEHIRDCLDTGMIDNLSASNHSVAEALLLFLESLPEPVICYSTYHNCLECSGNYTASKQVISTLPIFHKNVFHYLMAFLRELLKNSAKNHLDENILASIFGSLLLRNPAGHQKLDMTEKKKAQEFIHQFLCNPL
UniProt P49441, sequence (P49441 whole entry, looked up): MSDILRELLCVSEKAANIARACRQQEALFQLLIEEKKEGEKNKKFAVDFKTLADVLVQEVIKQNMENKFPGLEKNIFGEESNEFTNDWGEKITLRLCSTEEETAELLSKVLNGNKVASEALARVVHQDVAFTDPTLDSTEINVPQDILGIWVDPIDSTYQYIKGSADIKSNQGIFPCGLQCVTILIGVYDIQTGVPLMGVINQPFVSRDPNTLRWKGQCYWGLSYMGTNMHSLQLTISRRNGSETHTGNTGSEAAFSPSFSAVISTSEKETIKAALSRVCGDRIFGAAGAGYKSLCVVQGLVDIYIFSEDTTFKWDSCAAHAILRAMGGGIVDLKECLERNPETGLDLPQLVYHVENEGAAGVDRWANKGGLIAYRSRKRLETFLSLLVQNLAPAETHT
UniProt O43766, sequence (O43766 whole entry, looked up): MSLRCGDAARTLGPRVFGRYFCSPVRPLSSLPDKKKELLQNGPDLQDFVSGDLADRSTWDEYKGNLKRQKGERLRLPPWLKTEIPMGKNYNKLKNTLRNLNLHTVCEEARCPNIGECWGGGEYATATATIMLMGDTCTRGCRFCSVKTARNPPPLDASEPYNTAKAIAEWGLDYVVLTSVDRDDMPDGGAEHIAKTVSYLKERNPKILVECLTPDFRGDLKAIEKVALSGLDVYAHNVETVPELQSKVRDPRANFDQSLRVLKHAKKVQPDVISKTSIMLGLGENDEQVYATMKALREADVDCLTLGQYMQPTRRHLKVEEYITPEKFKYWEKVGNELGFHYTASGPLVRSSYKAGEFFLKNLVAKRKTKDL
UniProt Q13422, sequence (Q13422 whole entry, looked up): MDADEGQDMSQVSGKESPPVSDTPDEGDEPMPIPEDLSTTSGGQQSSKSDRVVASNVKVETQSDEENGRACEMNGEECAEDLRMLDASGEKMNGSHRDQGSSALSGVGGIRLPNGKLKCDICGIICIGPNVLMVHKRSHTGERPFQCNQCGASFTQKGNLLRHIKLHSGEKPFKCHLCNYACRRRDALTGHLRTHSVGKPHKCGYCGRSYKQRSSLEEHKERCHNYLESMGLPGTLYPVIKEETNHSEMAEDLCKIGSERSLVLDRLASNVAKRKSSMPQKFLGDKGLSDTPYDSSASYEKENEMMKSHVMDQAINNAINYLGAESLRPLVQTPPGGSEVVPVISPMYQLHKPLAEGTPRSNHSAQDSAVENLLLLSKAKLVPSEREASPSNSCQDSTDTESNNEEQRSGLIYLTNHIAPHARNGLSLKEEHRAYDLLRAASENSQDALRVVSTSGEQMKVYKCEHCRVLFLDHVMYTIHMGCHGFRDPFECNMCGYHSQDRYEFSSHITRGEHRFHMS
UniProt Q9BRT3, sequence (Q9BRT3 whole entry, looked up): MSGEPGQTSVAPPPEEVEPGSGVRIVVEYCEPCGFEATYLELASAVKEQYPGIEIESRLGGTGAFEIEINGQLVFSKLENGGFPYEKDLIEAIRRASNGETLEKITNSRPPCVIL

Target | log2 fold change [1] | log2 fold change [2] | log2 fold change [3] | log2 fold change [4] | log2 fold change [5]
KSR1 (UniProt Q8IVT5) | -0.044 | 0.033 | 0.137 | 0.044 | 0.018
IRF2BPL (UniProt Q9H1B7) | -0.051 | 0.027 | 0.001 | -0.067 | -0.043
LEMD2 (UniProt Q8NC56) | -0.031 | 0.136 | 0.114 | -0.017 | 0.005
KPNA1 (UniProt P52294) | -0.03 | -0.049 | 0.079 | -0.003 | -0.001
KDM3B (UniProt Q7LBC6) | -0.013 | 0.026 | 0.08 | 0.038 | 0.071
IPO7 (UniProt O95373) | -0.082 | 0.031 | 0.069 | -0.025 | 0.003
KIF3B (UniProt O15066) | -0.068 | -0.014 | 0.028 | 0.09 | -0.054
IMMP1L (UniProt Q96LU5) | 0.054 | 0.045 | 0.101 | -0.021 | 0.024
MAP3K4 isoform 2 (UniProt Q9Y6R4) | -0.047 | 0.026 | 0.057 | -0.034 | 0.018
MCUR1 (UniProt Q96AQ8) | -0.02 | 0.018 | 0.007 | -0.008 | -0.023
KIF21A isoform 4 (UniProt Q7Z4S6) | -0.003 | -0.024 | 0.061 | -0.077 | 0.014
IKZF1 isoform 2 (UniProt Q13422) | 0.335 | 0.217 | 0.052 | -0.026 | 0.061
METTL18 (UniProt O95568) | 0 | -0.027 | 0.061 | -0.055 | 0.028
ITM2B (UniProt Q9Y287) | 0.013 | -0.068 | 0.061 | -0.028 | -0.112
INPP5B (UniProt P32019) | -0.067 | 0.056 | 0.024 | 0.086 | -0.035
MAST4 (UniProt O15021) | -0.081 | 0.037 | 0.061 | -0.002 | -0.041
MBLAC1 (UniProt A4D2B0) | -0.019 | 0.067 | -0.064 | – | -0.029
MAPK12 (UniProt P53778) | -0.022 | 0.017 | 0.026 | 0.008 | -0.002
MAPK8 isoform 3 (UniProt P45983) | -0.007 | 0.151 | 0.072 | 0.061 | -0.055

Target | log2 fold change [1] | log2 fold change [2] | log2 fold change [3] | log2 fold change [4] | log2 fold change [5]
IWS1 (UniProt Q96ST2) | -0.01 | 0.08 | 0.037 | 0.045 | -0.035
MASTL (UniProt Q96GX5) | 0.047 | 0.081 | 0.009 | – | -0.02
KCTD2 (UniProt Q14681) | 0.008 | -0.01 | 0.022 | 0.195 | 0.158
MARCKS (UniProt P29966) | 0 | -0.046 | -0.066 | -0.065 | 0.031
MIF (UniProt P14174) | -0.101 | 0.016 | 0.015 | -0.083 | 0.004
MDN1 (UniProt Q9NU22) | -0.08 | 0.041 | 0.059 | -0.054 | -0.049
MIEN1 (UniProt Q9BRT3) | 0.035 | 0.101 | 0.014 | -0.097 | 0.019
LIMA1 isoform 4 (UniProt Q9UHB6) | 0.002 | 0.014 | -0.002 | -0.028 | 0.034
LGALS8 isoform 2 (UniProt O00214) | -0.032 | 0.011 | -0.166 | -0.022 | -0.12
INPP1 (UniProt P49441) | -0.017 | -0.002 | 0.125 | -0.002 | 0.01
LENG8 (UniProt Q96PV6) | 0.036 | 0.177 | -0.356 | -0.028 | 0.022
LMBRD2 (UniProt Q68DH5) | 0.029 | 0.084 | 0.06 | -0.12 | -0.035
MCU (UniProt Q8NE86) | -0.02 | 0.035 | 0.038 | -0.018 | -0.013
MFSD5 isoform 2 (UniProt Q6N075) | 0.071 | 0.08 | 0.112 | -0.049 | -0.055
MIEF1 (UniProt L0R8F8) | 0.072 | 0.026 | 0.039 | -0.092 | 0.007
L2HGDH (UniProt Q9H9P8) | -0.031 | 0.07 | 0.078 | 0.018 | -0.029
MARCKSL1 (UniProt P49006) | -0.052 | 0.029 | -0.032 | -0.008 | 0.011
KMT2C isoform 3 (UniProt Q8NEZ4) | 0.032 | 0.04 | 0.017 | -0.076 | -0.001
MFGE8 (UniProt Q08431) | 0.005 | -0.051 | -0.091 | -0.068 | -0.129

Target | log2 fold change [1] | log2 fold change [2] | log2 fold change [3] | log2 fold change [4] | log2 fold change [5]
ITM2C (UniProt Q9NQX7) | -0.077 | 0.007 | 0.122 | – | -0.121
IKZF1 (UniProt Q13422) | -0.011 | 0.05 | 0.15 | -0.009 | 0.014
IMMT isoform 4 (UniProt Q16891) | 0.005 | 0.021 | 0.026 | -0.025 | -0.008
MIER1 isoform 12 (UniProt Q8N108) | -0.012 | 0.073 | 0.059 | 0.016 | 0.02
LMBR1 isoform 3 (UniProt Q8WVP7) | -0.194 | 0.147 | -0.134 | -0.349 | 0.078
LIAS (UniProt O43766) | 0.001 | -0.042 | 0.008 | 0.049 | 0.05
MED8 isoform 2 (UniProt Q96G25) | 0.011 | -0.053 | -0.381 (active) | – | 0.039
LRBA (UniProt P50851) | -0.016 | 0.05 | 0.088 | 0 | -0.023
MICU2 (UniProt Q8IYU8) | 0.013 | -0.037 | -0.123 | -0.029 | 0.021
MAPRE3 isoform 2 (UniProt Q9UPY8) | – | 0.033 | – | 0.279 | 0.017
MAP3K20 isoform 2 (UniProt Q9NYL2) | – | – | – | -0.033 | –
KCNK5 (UniProt O95279) | -0.028 | 0.114 | – | – | -0.054
LRBA, A0A494BZW2 | 0.002 | 0.048 | – | 0.113 | 0.014
LMNA isoform 2 (UniProt P02545) | – | – | – | -0.033 | –
INTS5 (UniProt Q6P9B9) | -0.091 | – | 0.052 | 0.065 | –
MCM10 (UniProt Q7L590) | -0.04 | – | 0.204 | 0.032 | –
ITGA2B (UniProt P08514) | – | 0.022 | 0.112 | 0.029 | -0.043
MED12 isoform 2 (UniProt Q93074) | -0.002 | – | – | -0.434 | –
